Experimental findings from ChEMBL document CHEMBL4303122, “Identification of potential treatments for COVID-19 through artificial intelligence-enabled phenomic analysis of human cells infected with SARS-CoV-2” (2020) are described below.

Whole data set: some 1,600 compounds, median “Hit score” near 0.13, cut for the highest 2% near 0.46. The sample as a whole holds a higher share of the highest values than the screen did.

For the test, the system named is SARS-CoV-2. As to the kind of experiment: Antiviral activity against SARS-CoV-2 (USA-WA1/2020 strain) measured by imaging in HRCE cells at MOI 0.4 after 96 hrs (reported as hit score from 0-1 for on-disease vs off-disease activity: scores >0.6 considered hits). In kind it is functional, Homo sapiens.
As for `COc1ccc(-c2cc(=O)c3c(O)c(OC)c(O)cc3o2)cc1OC` [EUPATILIN], the Hit score is given as 0.2352.

Molecule `Cc1oc(=O)oc1COC(=O)C1=C([C@H]2CCCO2)S[C@@H]2[C@@H]([C@@H](C)O)C(=O)N12` [FAROPENEM MEDOXOMIL] registered a Hit score of 0.000691.

In turn, `C[C@H]1[C@H](OC(=O)CCC(=O)O)O[C@@H]2O[C@@]3(C)CC[C@H]4[C@H](C)CC[C@@H]1[C@@]24OO3` [ARTESUNATE] gave a Hit score of 0.2142.

Consider `COC(=O)c1ccc2c(c1)NC(=O)/C2=C(\Nc1ccc(N(C)C(=O)CN2CCN(C)CC2)cc1)c1ccccc1` [NINTEDANIB], for which the Hit score is recorded as 0.1859.

`CCCCCCCC/C=C/CCCCCCCC(=O)OC[C@H]1O[C@@H](n2ccc(N)nc2=O)C(F)(F)[C@@H]1O` [GEMCITABINE ELAIDATE]: the Hit score turned out to be 0.08488.

With `CC1(C)S[C@@H]2[C@H](NC(=O)Cc3ccccc3)C(=O)N2[C@H]1C(=O)O` [PENICILLIN G], the Hit score amounted to 0.164.

As for `C=CCN1CC[C@]23c4c5ccc(O)c4O[C@H]2[C@@H](OCCOCCOCCOCCOCCOCCOCCOC)CC[C@@]3(O)[C@H]1C5` [NALOXEGOL], the Hit score is given as 0.106.

In the case of `C[C@@H](O)[C@H]1C(=O)N2C(C(=O)O)=C([C@H]3CCCO3)S[C@H]12` [FAROPENEM], the Hit score is recorded as 0.1823.

`C=C1CC[C@H](O)C/C1=C/C=C1\CCC[C@]2(C)[C@@H]([C@H](C)CC[C@@H](O)C(C)(C)O)CC[C@@H]12` [SECALCIFEROL] gave a Hit score of 0.3632.

`CO[C@@]1(NC(=O)CSC[C@@H](N)C(=O)O)C(=O)N2C(C(=O)O)=C(CSc3nnnn3C)CS[C@@H]21` [CEFMINOX] gave a Hit score of 0.1316.

The molecule `N[C@@H]1[C@H]2CN(c3nc4c(cc3F)c(=O)c(C(=O)O)cn4-c3ccc(F)cc3F)C[C@@H]12` [TROVAFLOXACIN] showed a Hit score of 0.134.

`Nc1cccc2c(=O)[nH][nH]c(=O)c12.[Na+]`: the Hit score was 0.2367.

In the case of `CCCCC(C)(O)C/C=C/[C@H]1[C@H](O)CC(=O)[C@@H]1CCCCCCC(=O)OC` (stereo partly drawn) [MISOPROSTOL], the Hit score is -0.07952.
